Bioassay records from PubChem.
Rab9 prom act: qHTS Assay for Rab9 Promoter Activators | Potency, µM (titrated, usually from 9.22 µM), without a hit: at the top dose activation, negative = inhibition, actives largely listed as activators | 320,000 tested, 2.8% active | Huh7 Rab9 promoter-luciferase reporter, luminescence, 24 h; further: % of control where 0% means no effect; nearly all actives have a fitted effect of over 60% in size
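Measured in stably transfected Huh7 cells bearing a Rab9 promoter–luciferase construct: 24 h compound treatment at 37 °C, followed by luminescence detection.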
NPC1 prom act: qHTS Assay for NPC1 Promoter Activators; 320,000 tested, 2.4% active; AID 485313, 2010; Huh7 NPC1 promoter luciferase reporter, 24 h; Potency, µM (titrated, usually from 9.22 µM), without a hit: at the top dose activation, most hits filed as activators; further: % of control where 0% means no effect; nearly all actives have a fitted effect of over 60% in size
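In 1536-well qHTS, Huh7 cells harboring an NPC1 promoter–luciferase construct received compound for 24 h; activation was quantified by luminescence following luciferase reagent addition.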
SMN2 splice enh: qHTS Assay for Enhancers of SMN2 Splice Variant Expression; HEK293 SMN2-luciferase splicing reporter, luminescence, 30-36 h; Potency, µM (series often up to 46.1 µM), for inactives: at the top dose activity change, positive = activation, usual class: activators; 210,000 tested, 2.8% active; further: % of control where 0% means no effect; nearly all actives have a fitted effect of over 55% in size
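HEK293 cells carry an SMN2 […]–luciferase reporter in which exon 7 inclusion puts luciferase in frame. Cells were plated 10-12 h before compound addition, then incubated 30-36 h at 37C. ONE-Glo luminescence was read; sodium butyrate at 4.5 mM final served as control.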
FLuc modulator: qHTS profiling assay for firefly luciferase inhibitor/activator using purifed enzyme and Km concentrations of substrates (counterscreen for miR-21 project); Luciferin 4-monooxygenase (Photinus pyralis), P08659; purified FLuc, Km substrates, luminescence inhibition; Potency, µM (highest dose often 57.5 µM), for the others: at the top dose activity change, negative = inhibition, hits mostly inhibitors; 360,000 tested, 6.9% active; AID 588342, 2011;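 further: plate controls were vehicle for no effect and reference inhibitor for full effect; nearly all actives have a fitted effect of over 55% in size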
Target sequence (P08659 whole entry, looked up): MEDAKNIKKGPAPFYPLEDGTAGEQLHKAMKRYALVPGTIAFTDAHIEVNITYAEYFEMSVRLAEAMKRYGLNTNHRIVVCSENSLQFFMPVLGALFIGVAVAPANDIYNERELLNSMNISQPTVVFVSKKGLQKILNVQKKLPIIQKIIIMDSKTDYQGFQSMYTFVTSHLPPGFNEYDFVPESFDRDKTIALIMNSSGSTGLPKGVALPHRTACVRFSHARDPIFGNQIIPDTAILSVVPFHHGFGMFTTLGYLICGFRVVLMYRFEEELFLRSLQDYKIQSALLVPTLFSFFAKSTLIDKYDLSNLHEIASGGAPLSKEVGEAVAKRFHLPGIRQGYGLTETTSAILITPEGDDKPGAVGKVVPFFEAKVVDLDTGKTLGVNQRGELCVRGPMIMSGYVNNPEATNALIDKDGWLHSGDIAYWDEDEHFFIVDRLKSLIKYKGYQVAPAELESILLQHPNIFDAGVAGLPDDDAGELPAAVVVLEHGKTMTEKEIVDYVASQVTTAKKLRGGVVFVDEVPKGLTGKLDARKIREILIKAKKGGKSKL
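Purified P. pyralis luciferase, 10 nM final, with Km-level 10 uM D-luciferin and 10 uM ATP in 50 mM Tris acetate pH 7.5, 10 mM Mg acetate, 0.01% Tween-20, 0.05% BSA; 6-point qHTS titration about 60 µM downward; luminescence read.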
ELG1 genotoxic: qHTS screen for small molecules that induce genotoxicity in human embryonic kidney (HEK293T) cells expressing luciferase-tagged ELG1; 330,000 tested, 1.3% active; HEK293T ELG1-luciferase reporter, luminescence, 16 h; AID 504466, 2011; Potency, µM (titrated, usually from 46 µM), inactives show top-dose activity change, positive = activation, hits mostly activators; further: % of control where 0% means no effect; nearly all actives have a fitted effect of over 60% in size
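Genotoxicity was scored as increased ELG1-luciferase reporter signal, measured by ONE-Glo luminescence (30 min, room temperature). Compound or vehicle exposure of the HEK293T reporter cells lasted 16 hr at 37°C.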
Luc counter: Counterscreen for Luciferase (Kinase-Glo TM) Inhibition; Kinase-Glo luciferase, ATP luminescence, 8 min; Potency, µM (highest dose often 38.3 µM), inactives show at the highest dose activity change, negative = inhibition, actives largely listed as inhibitors; 200,000 tested, 0.28% active; AID 1379, 2008; further: on the % scale 0 is the no-effect control and ±100 the full control effect; nearly all actives have a fitted effect of over 60% in size
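Kinase-Glo luciferase light output from ATP and luciferin was measured with 10 uM ATP, within the enzyme's linear range. Buffer: 50 mM imidazole pH 7.2, 50 mM KCl, 7 mM MgCl2, 0.01% Tween 20, 0.05% BSA; luminescence read after 8 min at ambient temperature.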
An asterisk follows results filed as active; ? = inconclusive; · = no result shown; [ ] = dose if it differs, or a comment. Most compounds without a hit are left out; they make up all but 7.5% or so of the library. The call rests on the fitted dose curve; in most records, active means well fitted curve in the direction sought with a large enough effect; inconclusive means small, poorly fitted or top-dose-only effect, or another doubt; inactive means no such curve, though single readings can be large; an effect the other way counts as inactive or inconclusive. Potency means the concentration at half of the fitted maximal effect.

SMILES	Rab9 prom act	NPC1 prom act	SMN2 splice enh	FLuc modulator	ELG1 genotoxic	Luc counter
CCCCC(=O)OCC(=O)Nc1ccc(C)c(F)c1	-8%	1%	-13%	17µM*	2%	1%
CCC/C=N/Nc1nc2ccccc2s1	2.8µM*	3.5µM*	?	3.4µM*	?	-6%
CC(=O)c1cccc(NC(=O)/C=C/c2ccc([N+](=O)[O-])s2)c1	-36%	-35%	-82%	-2%	2.9µM*	9%
COc1ccc(CNC(=O)C2CCN(S(=O)(=O)c3ccc4c(c3)CCCN4C(C)=O)CC2)cc1	·	·	·	1%	·	·
O=C(CSc1nnc2scc(-c3ccccc3)n12)Nc1ccc2c(c1)OCCO2	-2%	1%	?	2%	0%	-2%
COc1ccc(OCc2nc3ccccc3n2C(C)c2ccccc2)cc1 (stereo not drawn)	·	·	-15%	?	·	·
Cc1ccc(NC(=O)c2ccc3c(c2)C(=O)N(CC2CCCO2)C3=O)cc1C (stereo not drawn)	14%	0%	·	11µM*	2%	0%
O=C(c1ccc2c(c1)N(Cc1ccccc1)C(=O)c1ccccc1S2(=O)=O)N1CCN(c2ccccn2)CC1	·	·	-16%	0%	·	·
O=c1cc(-c2ccc(O)cc2)oc2ccc3ccccc3c12	?	0.89µM*	·	0.067µM*	?	·
O=C(CCNC(=O)c1ccccc1)NCc1ccccc1F	19%	10%	·	2.7µM*	11%	·
O=C(Nc1ccc(Cl)cc1)c1cccs1	·	·	23%	12µM*	·	-7%
CCN1c2ccccc2-c2nc(SCC(=O)NCc3ccccc3)ncc2S1(=O)=O	·	·	·	-2%	·	·
CCC(=O)N1c2nc(-c3ccco3)nn2C2(CCCCC2)[C@@H]2CCCC[C@@H]21	·	·	·	2%	·	·
COC1OC(CO)C(OC2OC(C(=O)O)C(OC3OC(COS(=O)(=O)O)C(OC4OC(C(=O)O)C(OC5OC(CO)C(OC6OC(C(=O)O)C(OC7OC(COS(=O)(=O)O)C(OC8OC(C(=O)O)=C[C@H](O)C8OS(=O)(=O)O)C(O)C7NC(C)=O)[C@@H](O)C6O)C(O)C5NC(C)=O)[C@@H](O)C4O)C(O)C3NC(C)=O)[C@@H](O)C2O)C(O)C1NC(C)=O (stereo partly drawn)	·	·	-9%	·	·	1%
COc1cccc(N2CCN(C(=O)CCCn3c(=O)[nH]c4ccc(Br)cc4c3=O)CC2)c1	·	·	-16%	-13%	·	·
Cc1ccccc1OCC(=O)Nn1c(COc2ccccc2)nc2ccccc2c1=O	-2%	0%	0%	27µM*	8%	-4%
COC(=O)c1ccc(OCCOc2ccccc2)cc1	?	15%	-5%	15µM*	?	-2%
O=C(Cc1nc(=O)c2ccccc2s1)Nc1ccccc1	0.32µM*	0.71µM*	2.5µM*	0.54µM*	?	?
Cc1ccc(-c2cc3c(N=O)c4ccccc4c-3n[nH]2)cc1	?	2%	-90%	0.095µM*	?	10µM*
Oc1oc(-c2ccc(Br)cc2)nc1C=Nc1ccc(Br)cn1	2%	1%	0%	8%	0%	2%
COC(=O)CCC(=O)Nc1ccc(N=Nc2ccccc2)cc1	?	27%	?	21µM*	?	0%
CCOc1ccc(C(=O)CSc2nnc(N)s2)cc1	3.2µM*	2.5µM*	12%	13µM*	?	-4%
O=S1(=O)C=C(Sc2nnc(-c3ccccc3)o2)c2ccccc21	-41%	-26%	-57%	30µM*	-7%	-1%
CCN(CC(=O)NCc1ccc(F)cc1)C(=O)COc1ccccc1[N+](=O)[O-]	·	·	·	·	5%	·
O=C(N/N=C/c1sc(N2CCCCC2)nc1-c1cccs1)C1CC1	13%	5%	18%	?	0%	-3%
FC(F)Oc1ccc(-c2csc(NNC3=NCCCCC3)n2)cc1	-5%	1%	-14%	?	5%	2%
CCCCOC(=O)Nc1nc2ccc(OC)cc2s1	19%	25%	21%	?	?	-2%
COC(=O)c1ccccc1NC(=O)N1CCC(N2CCN(Cc3ccc(F)cc3)C(=O)C2=O)CC1	·	·	·	-8%	·	·
COc1cc(/C=C/C(=O)c2ccc(NS(=O)(=O)c3ccc(C)cc3)cc2)cc(OC)c1O	-5%	-4%	-100%	-3%	-9%	-2%
